Assay outcomes (PubChem BioAssay)
Sampled rows, rich in hits. Any-hit rate of the full collection: about 19%.
DT40 TDP1 CPT: qHTS for Inhibitors of human tyrosyl-DNA phosphodiesterase 1 (TDP1): qHTS in cells in presence of CPT. chicken DT40 Tdp1-/-;hTDP1 cells + 20 nM CPT, ATP luminescence, 48 h. Potency, µM (doses to about 46.2 µM), without a hit: at the top dose activity change, negative = growth inhibition, usual class: inhibitors. 420,000 compounds, 12% hits. AID 686979, 2013; further: potency means the concentration at half of the fitted maximal effect; nearly all actives have a fitted effect of over 55% in size
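Cell growth measured by CellTiter-Glo luminescence after a minimum 48 h, 37 C compound exposure with 20 nM CPT in Tdp1-knockout DT40 cells stably expressing hTDP1, seeded 400/well; qHTS titration format.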
TDP1 cell noCPT: qHTS for Inhibitors of human tyrosyl-DNA phosphodiesterase 1 (TDP1): qHTS in cells in absence of CPT; 420,000 compounds, 15% hits; Potency, µM (highest dose often 46.2 µM), for inactives: at the top dose activity change, negative = growth inhibition, most hits filed as inhibitors; DT40 Tdp1-/- hTDP1 cells, no CPT, ATP luminescence, 48 h; AID 686978, 2013; further: potency means the concentration at half of the fitted maximal effect; nearly all actives have a fitted effect of over 55% in size
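Chicken DT40 Tdp1-/- cells stably complemented with human TDP1 were seeded at 400 cells/well with DMSO in place of 20 nM camptothecin. After compound pinning, cells grew at least 48 hr at 37 °C; viability read by CellTiter-Glo luminescence.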
ELG1 repair inh: qHTS screen for small molecules that inhibit ELG1-dependent DNA repair in human embryonic kidney (HEK293T) cells expressing luciferase-tagged ELG1 | HEK293T ELG1-luciferase reporter, luminescence, 16 h; DNA damage induced by 5-fluorouridine | Potency, µM (doses to about 46.1 µM), for the others: top-dose activity change, negative = inhibition, usual class: inhibitors | 330,000 compounds, 2.3% hits; further: potency means the concentration at half of the fitted maximal effect; nearly all actives have a fitted effect of over 55% in size
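Overnight (16 hr) co-exposure of 2,000 cells/well to 5-fluorouridine and compound at 37 °C preceded detection. Luciferase was quantified via ONE-Glo luminescence; loss of signal denotes inhibition.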
TDP1 inh: qHTS Assay for Inhibitors of Tyrosyl-DNA Phosphodiesterase (TDP1) | Tyrosyl-DNA phosphodiesterase 1 (Homo sapiens), Q9NUW8 | recombinant TDP1, AlphaScreen DNA substrate cleavage | AID 485290, 2010 | 350,000 compounds, 0.28% hits | Potency, µM (top dose mostly 130 µM), inactives show at the highest dose activity change, negative = inhibition, hits mostly inhibitors; further: potency means the concentration at half of the fitted maximal effect; nearly all actives have a fitted effect of over 40% in size
Target sequence (Q9NUW8 whole entry, looked up): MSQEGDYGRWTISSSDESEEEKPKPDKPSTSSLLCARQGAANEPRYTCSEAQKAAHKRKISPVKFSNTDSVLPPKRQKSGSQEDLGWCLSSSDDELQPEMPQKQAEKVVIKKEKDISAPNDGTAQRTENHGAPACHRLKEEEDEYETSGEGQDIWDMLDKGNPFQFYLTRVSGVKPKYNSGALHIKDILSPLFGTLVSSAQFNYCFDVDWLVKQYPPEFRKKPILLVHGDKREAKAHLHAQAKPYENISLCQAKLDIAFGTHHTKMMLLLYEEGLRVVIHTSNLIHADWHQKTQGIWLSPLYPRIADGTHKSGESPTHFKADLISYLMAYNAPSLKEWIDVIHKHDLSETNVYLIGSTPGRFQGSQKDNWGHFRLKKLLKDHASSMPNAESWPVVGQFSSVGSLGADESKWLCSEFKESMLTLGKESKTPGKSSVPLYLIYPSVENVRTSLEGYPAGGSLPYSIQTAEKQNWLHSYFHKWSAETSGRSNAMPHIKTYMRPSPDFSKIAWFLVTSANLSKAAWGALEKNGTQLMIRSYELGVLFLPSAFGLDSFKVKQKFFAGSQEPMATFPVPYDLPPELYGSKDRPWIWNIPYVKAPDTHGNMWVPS
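Compounds were preincubated with Tdp1 (1 nM final) for 15 min at room temperature before substrate (15 nM final) started a 5 min reaction; beads (10 ug/ml final) were then added for 10 min before AlphaScreen detection.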
Giardia kill: Small Molecules that selectively kill Giardia lamblia: qHTS. activity change, % at 7.66 µM, hits read low. 340,000 compounds, 0.15% hits. Giardia lamblia trophozoite viability. AID 540267, 2011; in the data active means activity change below about -80%; inconclusive means between about -30% and that limit;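 further: parasites exposed to compound for two days anaerobically before the ATP read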
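Giardia lamblia trophozoites (100 cells/well) were incubated with compounds for 48 h at 37 deg C under anaerobic conditions. Viability was read as ATP content by one-step luminescence after 15-30 min at room temperature.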
IL1B secr inh: qHTS for Inhibitors of Inflammasome Signaling: IL-1-beta AlphaLISA Primary Screen | activity change, % at 57.5 µM | AID 743279, 2014 | 360,000 compounds, 4.7% hits | THP-1 LPS/ATP IL-1B secretion, AlphaLISA, 16 h; active compounds read low; in the data active means activity change below about -50%; inconclusive means mostly about -30% to -49%
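Secreted IL-1B measured by AlphaLISA bead assay after 16 h compound exposure of THP-1 cells; compounds (final up to 57.5 uM) added 1 h before LPS (250 ng/mL) and ATP (1.25 mM) stimulation; lower signal means less secretion.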
Starred values were filed as active, the others as inactive; u = inconclusive; x = not tested or not shown. Unless noted, the call rests on the fitted dose curve; in most records, active means well fitted curve in the direction sought with a large enough effect; inconclusive means small, poorly fitted or top-dose-only effect, or another doubt; inactive means no such curve, though single readings can be large; an effect the other way counts as inactive or inconclusive. On the % scale 0 is the no-effect control and ±100 the full control effect.

SMILES | DT40 TDP1 CPT | TDP1 cell noCPT | ELG1 repair inh | TDP1 inh | Giardia kill | IL1B secr inh
CCCN1Cc2cccc(C(=O)N3CCN(c4cc(Cl)ccc4C)CC3)c2C1=O | u | 13µM* | 20.6µM* | 6.9% | -6.5 | u
COc1cccc(-c2onc3ccc(C(=O)/C=C/N(C)C)cc23)c1 | u | 16.4µM* | u | x | 3.7 | -66.5*
CC(=O)Nc1nc(COc2ccccc2)cs1 | -10.4% | -19.4% | u | 2.2% | 9.4 | -4.8
COC(=O)Cc1c(C)c2ccc(OCC(C)=O)c(C)c2oc1=O | -27.5% | u | u | 8.7% | 1.2 | -2.4
CCN(CC)CCCNC(=O)c1cc2c(=O)n(CC)c3ccccc3c2s1 | u | u | u | x | -8.6 | -57.0*
Cc1ccc(CS(=O)(=O)c2cn(CC(=O)N(C)c3ccccc3)c3ccccc23)cc1 | u | u | x | 3.7% | x | x
CCOC(=O)C1=CCN(S(=O)(=O)c2ccccc2C)C1c1cccc(Br)c1 (stereo not given) | u | 20.6µM* | x | x | x | 42.0
CN1C(=O)[C@H]2[C@@H](c3ccc(C(F)(F)F)cc3)N[C@]3(CCCN(Cc4cccn4C)C3=O)[C@H]2C1=O | 23.1µM* | 16.4µM* | x | x | x | -18.7
Cc1c(C#N)c(O)n(C)c(=O)c1N=Nc1ccc(S(N)(=O)=O)cc1 | u | 13µM* | -12.7% | 3.7% | -11.1 | -18.7
C[C@H]1CCC(=O)N([C@H](CC#N)Cc2ccccc2)CC1 | -5.7% | -9.6% | -0.3% | x | -22.2 | 9.0
Cn1c(C(=O)N2CCCC(C(=O)NCCCc3ccccc3)C2)cc2sccc21 (stereo not given) | 18.4µM* | 10.3µM* | 0.0% | 7.2% | 18.2 | -9.7
COc1cccc(C2c3c(ncn(-c4ccccc4Cl)c3=N)Oc3ccc4ccccc4c32)c1 (stereo not given) | x | x | x | 3.8% | x | x
Cc1ccc(S(=O)(=O)Nc2cccc3cccnc23)cc1 | u | 20.6µM* | u | 17.9% | -10.7 | -97.5*
Cc1cc(C)c2cc(C#N)c(NCCCN)nc2c1 | u | 20.6µM* | x | x | x | 0.0
O=C(CNC(=O)c1ccco1)NCC(=O)OCC(=O)c1ccc(Cl)c([N+](=O)[O-])c1 | u | u | -4.8% | 5.1% | -6.9 | -21.6
COc1ccc(NC(=O)COCc2cc(-c3ccc4c(c3)OCO4)on2)cc1 | -25.8% | -29.8% | x | 0.0% | x | x
COc1ccc(COc2cc(-c3cccc(OC)c3)nc3ccc(N)cc23)cc1 | 1.46µM* | 1.46µM* | -13.5% | 11.2% | -8.6 | 14.4
O=C(Nc1ccc(N2CCOCC2)c(Cl)c1)c1ccc2c(c1)OCCO2 | u | u | u | 2.8% | -12.2 | u
COc1ccc(CC(=O)Nc2ccc3c(c2)OC2(CCCC2)O3)c(OC)c1 | u | u | x | x | x | -17.8
CCOC(=O)N1CCC(NC(=O)C2CCCN(Cc3nc(-c4cccc(C)c4)oc3C)C2)CC1 (stereo not given) | 5.8µM* | 2.59µM* | u | 2.3% | -3.1 | -27.0
CCOC(=O)C1(C)CCN1C(=O)c1ccccc1 (stereo not given) | -17.0% | -12.9% | x | x | x | 0.3
COc1ccc(Cl)cc1C(=O)NNC(=O)c1cc2ccccc2o1 | 4.1% | u | u | -3.5% | 37.9 | -10.0
CCOC(=O)[C@H]1[C@H]2COc3ccc(Cl)cc3[C@@H]2N2C(=O)CN(Cc3ccc(F)cc3)C(=O)[C@@]12C | u | u | u | 1.3% | 17.6 | -3.1
COc1ccc(NC(=O)N2CCc3ccccc3C2)cc1OC | 6.9% | 6.3% | -0.1% | 3.4% | -12.8 | -3.3
O=C(CCNS(=O)(=O)c1ccccc1)N1CCN(c2ccccc2F)CC1 | -26.5% | u | -0.6% | 4.0% | -5.0 | 4.9
SMILES | DT40 TDP1 CPT | TDP1 cell noCPT | ELG1 repair inh | TDP1 inh | Giardia kill | IL1B secr inh
COc1cc(/C=C/C(=O)c2ccc(C)cc2)ccc1OCC#N | u | u | u | 1.1% | -5.3 | -114.2*
COc1ccc(C#Cc2ccc3c(=O)c4ccccc4n(C)c3c2)cc1 | u | 18.4µM* | 12.4% | x | -8.7 | 33.7
O=C(COc1ccccc1[N+](=O)[O-])N(C1CCCCC1)C1CCS(=O)(=O)C1 (stereo not given) | u | -25.5% | 15.1% | 0.7% | 1.6 | 4.4
CSc1nc(N)c(C(=O)Nc2ccc([N+](=O)[O-])cc2)s1 | -9.1% | u | 9.2% | 8.6% | 26.4 | -74.6*
CC(=O)OCc1ccc(C2=CC(=O)CC(C)(C)C2=O)cc1 | 14.9% | -17.2% | x | x | x | 4.3
CCn1c(SCC(=O)Nc2ccccc2C(=O)OC)nnc1-c1ccoc1C | -28.8% | 29.1µM* | -19.0% | 5.0% | 11.3 | 4.2
CC1CCCN(C(=O)C2CCN(S(=O)(=O)c3ccccc3)CC2)C1 (stereo not given) | 1.1% | -10.2% | -7.5% | 0.8% | 6.9 | 7.1
CCN(CC)CCCN(Cc1cc2cc(OC)c(OC)cc2[nH]c1=O)C(=O)Nc1ccccc1 | u | -19.6% | u | -2.3% | -0.1 | u
COc1cc(CN(C(=O)c2ccc(OC(C)C)cc2)c2ccccn2)cc(OC)c1OC | 2.31µM* | 4.11µM* | x | 6.8% | x | x
CCCCNC(=S)N(C)/N=C/c1ccccc1C(=O)O | -2.9% | u | 3.7% | 1.5% | 1.5 | 0.0
COc1ccc(C2NC(c3ccc(OC)cc3)C(C)C(=O)C2C)cc1 (stereo not given) | -20.6% | u | -7.3% | x | 4.1 | 0.0
COc1ccc(C(=O)NCCn2cc(SCC(=O)NCC3CCCO3)c3ccccc32)cc1 (stereo not given) | -22.5% | -18.7% | -7.7% | 2.7% | -3.2 | 16.0
Cn1nnc2c(N3CCN(Cc4ccccc4)CC3)ncnc21 | u | 15.8µM* | x | x | -12.2 | x
CC(C)(C)c1ccc(-c2n[nH]c(=S)n2C2CCCC2)cc1 | u | 16.4µM* | u | 7.6% | -4.2 | -7.5
O=C(Nc1ccc(Cl)cc1)C1CCCCN1S(=O)(=O)c1ccccc1 (stereo not given) | u | 7.31µM* | 0.0% | -3.6% | 23.8 | -9.7
